{"source": "paper PMC8384837", "about": "“Expanding the binding specificity for RNA recognition by a PUF domain”", "assay_in_all_cases": "yeast three-hybrid, YBZ-1, SC-Leu-His + 0.5 mM 3-AT, 4 days", "conditions_in_all_cases": "tags: N-Gal4 AD-HA kept; label: inside an RPR1-promoter hybrid RNA with tandem MS2 sites; ssRNA", "key": {"PUM1 PUF domain R2-EWE": {"biological_target": "PUM1 PUF domain R2-EWE (Homo sapiens, UniProt Q14671 828-1176, N899E;Y900W;Q903E)", "how_it_was_run": "(§1)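 Repeat regions from input (SC-Leu) and selection (SC-Leu-His + 0.5 mM 3-AT) plates were PCR-amplified and Illumina-sequenced after four days of growth. The cells were strain YBZ-1 with a LexA–MS2 coat fusion and a HIS3 reporter, co-expressing Pumilio-1 PUF domain libraries and matching RNA elements from a centromeric plasmid. The interaction score is the log change in variant frequency from input to selection, taken in log2 with a pseudocount of 1 for absent variants.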"}, "PUM1 PUF domain R8-SYR": {"biological_target": "PUM1 PUF domain R8-SYR (Homo sapiens, UniProt Q14671 828-1176, N1122S;Q1126R)", "how_it_was_run": "as §1"}, "PUM1 PUF domain R5-RAG": {"biological_target": "PUM1 PUF domain R5-RAG (Homo sapiens, UniProt Q14671 828-1176, C1007R;R1008A;Q1011G)", "how_it_was_run": "as §1"}, "PUM1 PUF domain R5-RRK": {"biological_target": "PUM1 PUF domain R5-RRK (Homo sapiens, UniProt Q14671 828-1176, C1007R;Q1011K)", "how_it_was_run": "as §1"}, "PUM1 PUF domain R7-LPT": {"biological_target": "PUM1 PUF domain R7-LPT (Homo sapiens, UniProt Q14671 828-1176, S1079L;N1080P;E1083T)", "how_it_was_run": "as §1"}, "PUM1 PUF domain R3-RVR": {"biological_target": "PUM1 PUF domain R3-RVR (Homo sapiens, UniProt Q14671 828-1176, C935R;R936V;Q939R)", "how_it_was_run": "as §1"}, "PUM1 PUF domain R3-YFE": {"biological_target": "PUM1 PUF domain R3-YFE (Homo sapiens, UniProt Q14671 828-1176, C935Y;R936F;Q939E)", "how_it_was_run": "as §1"}, "PUM1 PUF domain R3-IFG": {"biological_target": "PUM1 PUF domain R3-IFG (Homo sapiens, UniProt Q14671 828-1176, C935I;R936F;Q939G)", "how_it_was_run": "as §1"}, "PUM1 PUF domain R1-RTW": {"biological_target": "PUM1 PUF domain R1-RTW (Homo sapiens, UniProt Q14671 828-1176, S863R;R864T;Q867W)", "how_it_was_run": "as §1"}, "PUM1 PUF domain R3-GWD": {"biological_target": "PUM1 PUF domain R3-GWD (Homo sapiens, UniProt Q14671 828-1176, C935G;R936W;Q939D)", "how_it_was_run": "as §1"}, "PUM1 PUF domain R6-GWC": {"biological_target": "T1, PUM1 PUF domain R6-GWC (Homo sapiens, UniProt Q14671 828-1176, N1043G;Y1044W;Q1047C)", "T1 sequence": "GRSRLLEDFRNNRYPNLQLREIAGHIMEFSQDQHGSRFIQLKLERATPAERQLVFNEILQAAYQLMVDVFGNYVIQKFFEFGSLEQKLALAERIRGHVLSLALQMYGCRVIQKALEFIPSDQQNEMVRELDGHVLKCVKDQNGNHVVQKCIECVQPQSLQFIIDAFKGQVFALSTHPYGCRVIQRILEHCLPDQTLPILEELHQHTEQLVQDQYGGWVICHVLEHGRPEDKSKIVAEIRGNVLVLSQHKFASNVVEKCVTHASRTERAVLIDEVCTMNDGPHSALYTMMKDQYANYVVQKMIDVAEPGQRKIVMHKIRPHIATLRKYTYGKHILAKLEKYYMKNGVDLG", "how_it_was_run": "as §1"}, "PUM1 PUF domain R3-TAQ": {"biological_target": "PUM1 PUF domain R3-TAQ (Homo sapiens, UniProt Q14671 828-1176, C935T;R936A)", "how_it_was_run": "as §1"}, "PUM1 PUF domain R3-DYE": {"biological_target": "PUM1 PUF domain R3-DYE (Homo sapiens, UniProt Q14671 828-1176, C935D;R936Y;Q939E)", "how_it_was_run": "as §1"}, "PUM1 PUF domain R4-MPV": {"biological_target": "PUM1 PUF domain R4-MPV (Homo sapiens, UniProt Q14671 828-1176, N971M;H972P;Q975V)", "how_it_was_run": "as §1"}, "PUM1 PUF domain R3-PFL": {"biological_target": "PUM1 PUF domain R3-PFL (Homo sapiens, UniProt Q14671 828-1176, C935P;R936F;Q939L)", "how_it_was_run": "as §1"}, "PUM1 PUF domain R5-QGR": {"biological_target": "PUM1 PUF domain R5-QGR (Homo sapiens, UniProt Q14671 828-1176, C1007Q;R1008G;Q1011R)", "how_it_was_run": "as §1"}, "PUM1 PUF domain R5-ATR": {"biological_target": "PUM1 PUF domain R5-ATR (Homo sapiens, UniProt Q14671 828-1176, C1007A;R1008T;Q1011R)", "how_it_was_run": "as §1"}, "PUM1 PUF domain R5-DMR": {"biological_target": "PUM1 PUF domain R5-DMR (Homo sapiens, UniProt Q14671 828-1176, C1007D;R1008M;Q1011R)", "how_it_was_run": "as §1"}, "PUM1 PUF domain R5-KYR": {"biological_target": "PUM1 PUF domain R5-KYR (Homo sapiens, UniProt Q14671 828-1176, C1007K;R1008Y;Q1011R)", "how_it_was_run": "as §1"}, "PUM1 PUF domain R5-KAG": {"biological_target": "PUM1 PUF domain R5-KAG (Homo sapiens, UniProt Q14671 828-1176, C1007K;R1008A;Q1011G)", "how_it_was_run": "as §1"}}}
{"sequence": "GGCUAGAACUAGUGGAUCCCCCGGCGCCCGGCGGCUCGAGCCCGGGUAAGUGUAAAGAGUCUGCAUGCCGCCGGGCGCCAUGCCUGCAGGUCGACUCUAGAAAACAUG", "values": [{"measurement": "binding signal", "setting": "PUM1 PUF domain R2-EWE", "result": "3.45 log2 enrichment (interaction score)"}]}
{"sequence": "GGCUAGAACUAGUGGAUCCCCCGGCGCCCGGCGGCUCGAGCCCGGGUAAGCGUAAAUAGUCUGCAUGCCGCCGGGCGCCAUGCCUGCAGGUCGACUCUAGAAAACAUG", "values": [{"measurement": "binding signal", "setting": "PUM1 PUF domain R8-SYR", "result": "4.37 log2 enrichment (interaction score)"}]}
{"sequence": "GGCUAGAACUAGUGGAUCCCCCGGCGCCCGGCGGCUCGAGCCCGGGUAAGUGUUAAUAGUCUGCAUGCCGCCGGGCGCCAUGCCUGCAGGUCGACUCUAGAAAACAUG", "values": [{"measurement": "binding signal", "setting": "PUM1 PUF domain R5-RAG", "result": "3.37 log2 enrichment (interaction score)"}, {"measurement": "binding signal", "setting": "PUM1 PUF domain R5-RRK", "result": "4.7 log2 enrichment (interaction score)"}]}
{"sequence": "GGCUAGAACUAGUGGAUCCCCCGGCGCCCGGCGGCUCGAGCCCGGGUAAGUGUGAAUAGUCUGCAUGCCGCCGGGCGCCAUGCCUGCAGGUCGACUCUAGAAAACAUG", "values": [{"measurement": "binding signal", "setting": "PUM1 PUF domain R5-RAG", "result": "0.18 log2 enrichment (interaction score)"}, {"measurement": "binding signal", "setting": "PUM1 PUF domain R5-RRK", "result": "1.4 log2 enrichment (interaction score)"}]}
{"sequence": "GGCUAGAACUAGUGGAUCCCCCGGCGCCCGGCGGCUCGAGCCCGGGUAAGUUUAAAUAGUCUGCAUGCCGCCGGGCGCCAUGCCUGCAGGUCGACUCUAGAAAACAUG", "values": [{"measurement": "binding signal", "setting": "PUM1 PUF domain R7-LPT", "result": "3.22 log2 enrichment (interaction score)"}]}
{"sequence": "GGCUAGAACUAGUGGAUCCCCCGGCGCCCGGCGGCUCGAGCCCGGGUAAGUGUAAGUAGUCUGCAUGCCGCCGGGCGCCAUGCCUGCAGGUCGACUCUAGAAAACAUG", "values": [{"measurement": "binding signal", "setting": "PUM1 PUF domain R3-RVR", "result": "1.73 log2 enrichment (interaction score)"}, {"measurement": "binding signal", "setting": "PUM1 PUF domain R3-YFE", "result": "5.72 log2 enrichment (interaction score)"}, {"measurement": "binding signal", "setting": "PUM1 PUF domain R3-IFG", "result": "5.86 log2 enrichment (interaction score)"}]}
{"sequence": "GGCUAGAACUAGUGGAUCCCCCGGCGCCCGGCGGCUCGAGCCCGGGUAAGUGUAAAUUGUCUGCAUGCCGCCGGGCGCCAUGCCUGCAGGUCGACUCUAGAAAACAUG", "values": [{"measurement": "binding signal", "setting": "PUM1 PUF domain R1-RTW", "result": "3 log2 enrichment (interaction score)"}]}
{"sequence": "GGCUAGAACUAGUGGAUCCCCCGGCGCCCGGCGGCUCGAGCCCGGGUAAGUGUAAAUAGUCUGCAUGCCGCCGGGCGCCAUGCCUGCAGGUCGACUCUAGAAAACAUG", "values": [{"measurement": "binding signal", "setting": "PUM1 PUF domain R8-SYR", "result": "4.42 log2 enrichment (interaction score)"}, {"measurement": "binding signal", "setting": "PUM1 PUF domain R3-GWD", "result": "5.07 log2 enrichment (interaction score)"}, {"measurement": "binding signal", "setting": "PUM1 PUF domain R6-GWC", "result": "2.76 log2 enrichment (interaction score)"}, {"measurement": "binding signal", "setting": "PUM1 PUF domain R3-TAQ", "result": "4.25 log2 enrichment (interaction score)"}, {"measurement": "binding signal", "setting": "PUM1 PUF domain R3-DYE", "result": "3.76 log2 enrichment (interaction score)"}, {"measurement": "binding signal", "setting": "PUM1 PUF domain R5-RAG", "result": "0.1 log2 enrichment (interaction score)"}, {"measurement": "binding signal", "setting": "PUM1 PUF domain R5-RRK", "result": "1.82 log2 enrichment (interaction score)"}, {"measurement": "binding signal", "setting": "PUM1 PUF domain R3-IFG", "result": "3.21 log2 enrichment (interaction score)"}, {"measurement": "binding signal", "setting": "PUM1 PUF domain R4-MPV", "result": "2.14 log2 enrichment (interaction score)"}, {"measurement": "binding signal", "setting": "PUM1 PUF domain R3-PFL", "result": "3.64 log2 enrichment (interaction score)"}]}
{"sequence": "GGCUAGAACUAGUGGAUCCCCCGGCGCCCGGCGGCUCGAGCCCGGGUAAGUGUAAUUAGUCUGCAUGCCGCCGGGCGCCAUGCCUGCAGGUCGACUCUAGAAAACAUG", "values": [{"measurement": "binding signal", "setting": "PUM1 PUF domain R3-RVR", "result": "4.85 log2 enrichment (interaction score)"}, {"measurement": "binding signal", "setting": "PUM1 PUF domain R3-IFG", "result": "3.79 log2 enrichment (interaction score)"}, {"measurement": "binding signal", "setting": "PUM1 PUF domain R3-PFL", "result": "4.55 log2 enrichment (interaction score)"}]}
{"sequence": "GGCUAGAACUAGUGGAUCCCCCGGCGCCCGGCGGCUCGAGCCCGGGUAAGUGUAUAUAGUCUGCAUGCCGCCGGGCGCCAUGCCUGCAGGUCGACUCUAGAAAACAUG", "values": [{"measurement": "binding signal", "setting": "PUM1 PUF domain R4-MPV", "result": "3.02 log2 enrichment (interaction score)"}]}
{"sequence": "GGCUAGAACUAGUGGAUCCCCCGGCGCCCGGCGGCUCGAGCCCGGGUAAGUGUCAAUAGUCUGCAUGCCGCCGGGCGCCAUGCCUGCAGGUCGACUCUAGAAAACAUG", "values": [{"measurement": "binding signal", "setting": "PUM1 PUF domain R5-QGR", "result": "3.22 log2 enrichment (interaction score)"}, {"measurement": "binding signal", "setting": "PUM1 PUF domain R5-ATR", "result": "3.13 log2 enrichment (interaction score)"}, {"measurement": "binding signal", "setting": "PUM1 PUF domain R5-DMR", "result": "3.01 log2 enrichment (interaction score)"}, {"measurement": "binding signal", "setting": "PUM1 PUF domain R5-KYR", "result": "2.48 log2 enrichment (interaction score)"}, {"measurement": "binding signal", "setting": "PUM1 PUF domain R5-RAG", "result": "3.6 log2 enrichment (interaction score)"}, {"measurement": "binding signal", "setting": "PUM1 PUF domain R5-RRK", "result": "4.43 log2 enrichment (interaction score)"}, {"measurement": "binding signal", "setting": "PUM1 PUF domain R5-KAG", "result": "2.58 log2 enrichment (interaction score)"}]}
